From PubChem BioAssay
This is a sample that favours compounds with a hit; in the whole collection about 2.4% have one here.
D2 PAM-1: Beta-Arrestin HTS for Positive Allosteric Modulators of the Human D2 Dopamine Receptor: Potentiators | 360,000 compounds, 0.23% hits | DiscoveRx D2 beta-arrestin cells, luminescence, 90 min; 100% = 57 uM dopamine signal | AID 624464, 2012 | potentiation, % (concentration not given with the values); in the data active = potentiation above about 50%; inconclusive = mostly about 30% to 49%
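PathHunter beta-arrestin assay in DiscoveRx D2 cells. Compounds were added with an EC20 of dopamine (50 nM final) for 90 min at 37 deg C. Luminescence was read 1 h after detection reagent, with 57 uM dopamine as the EC100 control.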
D2 ag-1: HTS Assay for Allosteric Agonists of the Human D2 Dopamine Receptor: Primary Screen for Agonists; D(2) dopamine receptor (Homo sapiens), P14416; HEK293 T-REx D2 cells, calcium flux agonist mode; activation, % at 2 µM; 340,000 compounds, 0.53% hits; AID 485358, 2010;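 active = activation over 3 SD above normal in the single-dose calcium agonist read, cut at about 30% in these data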; also: 0% is about no effect
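HEK293 Trex D2 cells, tetracycline-induced, o/n 30 C 5% CO2; no-wash Ca dye, RT 30–90 min; 10-cycle baseline, 23 nl cpd added, kinetic Ca read 180 s; agonist hits = positive Ca response.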
D2 antag: HTS Assay for Allosteric Antagonists of the Human D2 Dopamine Receptor: Primary Screen for Antagonists; HEK293 TREx D2 cells, calcium flux, dopamine EC80; inhibition, % at 10 µM; 340,000 compounds, 2% hits; AID 485344, 2010; in the data active = inhibition above about 30%; inactive = below that, where a call was filed; also: 0% is about no effect
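Tetracycline-induced HEK293 TREx cells expressing D2 receptor forced-coupled to calcium signalling, loaded with no-wash calcium dye. Compounds added and calcium flux read 180 s, then dopamine added at EC80 and read a further 180 s.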
D2 ag-2: Beta-Arrestin HTS for Positive Allosteric Modulators of the Human D2 Dopamine Receptor: Agonists; DiscoveRx PathHunter D2 beta-arrestin, luminescence, 90 min; 100% = 57 uM dopamine signal; D(2) dopamine receptor (Homo sapiens), P14416; 360,000 compounds, 0.084% hits; activation, % (no concentration beside the values); AID 624465, 2012; in the data active = activation above about 40%; inconclusive = between about 15% and that limit
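Agonist mode: compounds alone added to overnight-plated D2 PathHunter cells for 90 min at 37 C, with 57 uM final dopamine (EC100) defining full response. Beta-arrestin recruitment detected by chemiluminescent reagent, read after 1 h at ambient temperature.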
D2 PAM-2: HTS Assay for Positive Allosteric Modulators of the Human D2 Dopamine Receptor: Primary Screen for Potentiators; D(2) dopamine receptor (Homo sapiens), P14416; HEK293 T-REx D2, calcium flux, EC20 dopamine potentiation; potentiation, % at 10 µM; 340,000 compounds, 0.34% hits;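 active = potentiation over 3 SD above the plate norm, cut at about 30% in these data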; also: 0% is about no effect
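Potentiation of an EC20 dopamine calcium response is measured in a force-coupled, tetracycline-inducible Hek293 Trex D2 line. Compound-only kinetic reads over 180 s flag agonists before dopamine addition.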
D3 ag: qHTS of D3 Dopamine Receptor Agonist: D3 Dopamine Receptor B-arrestin Agonist Confirmatory Assay; DiscoveRx D3 beta-arrestin cells, luminescence, 90 min; 2,300 compounds, 4% hits; Potency, µM (titrated, usually from 76.9 µM), for inactives: at the highest dose activation, hits mostly activators; shares compounds with D2 ag-1; AID 720506, 2013;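 also: potency is read from the fitted curve at half-maximal effect; 100% = dopamine control response; nearly all actives have a fitted effect of over 70% in size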
Target sequence (P35462 whole entry, looked up): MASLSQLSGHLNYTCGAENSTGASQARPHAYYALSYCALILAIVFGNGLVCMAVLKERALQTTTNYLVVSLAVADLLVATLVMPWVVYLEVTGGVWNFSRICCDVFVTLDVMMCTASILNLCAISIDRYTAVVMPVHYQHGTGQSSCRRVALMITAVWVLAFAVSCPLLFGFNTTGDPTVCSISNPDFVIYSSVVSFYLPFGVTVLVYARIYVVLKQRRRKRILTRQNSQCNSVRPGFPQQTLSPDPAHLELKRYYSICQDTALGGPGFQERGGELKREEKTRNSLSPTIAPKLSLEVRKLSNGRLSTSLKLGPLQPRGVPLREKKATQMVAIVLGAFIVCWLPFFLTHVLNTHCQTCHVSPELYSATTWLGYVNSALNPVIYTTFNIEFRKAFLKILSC
D2 ag-3: qHTS of D3 Dopamine Receptor Agonist: D2 Dopamine Receptor B-arrestin Agonist Counterscreen; DiscoveRx PathHunter D2 beta-arrestin, luminescence, 90 min; response scale: percent relative to full dopamine signal; Potency, µM (series often up to 76.9 µM), inactives show top-dose activation, usual class: activators; shares compounds with D2 ag-1; 2,300 compounds, 5.9% hits; AID 720507, 2013; also: potency is read from the fitted curve at half-maximal effect; % of control where 0% means no effect; nearly all actives have a fitted effect of over 70% in size
Starred values were filed as active, the others as inactive; ? = inconclusive; nt = no result shown. Unless noted, calls follow the shape of the dose curve; as a rule, active = well fitted activation curve with a large enough effect; inconclusive = small, poorly fitted or top-dose-only effect; inactive = flat fitted curve, though single readings scatter.

SMILES	D2 PAM-1	D2 ag-1	D2 antag	D2 ag-2	D2 PAM-2	D3 ag	D2 ag-3
COc1cc(C(C)=O)ccc1OCC(O)CN1CCN(c2ccccc2)CC1 (stereo not given)	8.6	85.2*	85.2*	46.4*	-27.2	?	?
COc1ccc(N2CCN(C(=O)c3cc4c(-c5ccccc5F)nn(C)c4s3)CC2)cc1	nt	-0.5	nt	nt	6.7	nt	nt
O=C1C(Cl)=C(NCCc2ccccc2)C(=O)c2ccccc21	-16.4	nt	nt	1.9	nt	nt	nt
Cc1nc2ncnn2c(C)c1CCC(=O)NCCCN1CCN(c2cccc(Cl)c2)CC1	-0.5	75.8*	72.5*	?	-18.2	8.8%	?
Cc1onc(-c2ccccc2Cl)c1C(=O)Nc1sc2c(c1C#N)CCC2	3.5	-0.4	-10.5	-0.2	9.8	nt	nt
COc1ccc(-c2nc(CN3CCN(C(=O)c4ccco4)CC3)c(C)o2)c(F)c1	15.5	60.8*	25.5	?	-15.9	?	?
c1ccc(OCCN2CCN(Cc3nc(-c4ccc5c(c4)OCO5)no3)CC2)cc1	-3.2	64.1*	68.7*	5.5	-11.6	?	?
COC(=O)C1CCN(Cc2cn(-c3ccccc3)nc2-c2ccc3c(c2)OCO3)CC1	-15.2	41.4*	81.9*	-1.8	-20.1	-2.5%	1.2%
Cc1ccc(C(=O)OC(C)C(=O)NC(C)CCc2ccccc2)o1 (stereo not given)	-0.8	0.2	-35.0	-2.3	10.6	-6.4%	-0.9%
COc1cccc(CNc2ncnc3onc(-c4ccc(F)cc4)c23)c1	nt	-0.6	nt	nt	1.5	nt	nt
Cc1cc(=O)n2nc(N3CCC(C(=O)NCc4ccco4)CC3)sc2n1	-13.0	-0.2	-11.1	-4.9	-2.3	nt	nt
CC1CC(C)CN(CCCNC(=O)CN2C(=O)CSc3ccc(S(=O)(=O)N4CCOCC4)cc32)C1 (stereo not given)	-24.3	29.2	40.2*	1.8	-18.1	-3.9%	7.6%
Cc1cc(C)c(NC(N)=S)c(C)c1	-3.7	0.2	5.6	-5.1	-1.0	-0.1%	-3.7%
O=C(NCCc1ccccc1)c1nc2nc(-c3cccs3)cc(C(F)(F)F)n2n1	-8.4	-0.3	40.4*	-1.7	0.1	-3.5%	6.8%
c1ccc(Cc2noc(CN3CCN(CCOc4ccccc4)CC3)n2)cc1	-6.4	62.9*	55.5*	1.7	-24.7	?	20.6%
O=C(c1ccco1)N1CCN(C(=O)C2CCN(S(=O)(=O)c3cccs3)CC2)CC1	-13.4	0.5	-0.6	-4.7	-10.6	-0.1%	1.0%
COc1ccc(OC)c(-c2nc(CN3CCN(C(=O)c4ccco4)CC3)c(C)o2)c1	-11.1	49.2*	16.0	7.5	-10.9	4.8%	6.7%
COc1ccc(CCNC(=O)CN(c2ccccc2)S(=O)(=O)N(C)C)cc1	nt	-0.3	nt	nt	-4.7	nt	nt
CC1CCCN(CC(=O)Nc2ccc(S(=O)(=O)N3C(C)CCCC3C)cc2)C1 (stereo not given)	-9.5	nt	nt	-1.4	nt	nt	nt
COc1ccc(-c2ccc(SCC(=O)N3CCCC3)nn2)cc1OC	5.6	1.1	18.2	0.8	-2.0	1.2%	-2.1%
COC(=O)CCC(C)N1CCC(Oc2ccc(C(=O)N3CCCC3)cc2)CC1 (stereo not given)	-20.1	51.5*	9.0	-4.0	-18.2	7.5%	5.7%
CCCCN1C(=O)CN(C2CCCCCC2)C(=O)C1c1ccc(OC(C)C)c(OC)c1 (stereo not given)	nt	-0.3	nt	nt	1.9	nt	nt
